# In PubChem BioAssay (NCATS):
# Results filed as inconclusive are left out. A number with no mark means an inactive call. Calls of active or inactive are those of the source. Calls follow the shape of the dose curve; as a rule, active = well fitted inhibition curve with a large enough effect; inconclusive = small, poorly fitted or top-dose-only effect; inactive = no such curve, though single readings can be large or run the other way.
# Assay: qHTS for Inhibitors of the Aldehyde Dehydrogenase Family (ALDH1A2, ALDH1A3, ALDH2, ALDH3A1) (AID 2061307); also: nearly all actives have a fitted effect of over 50% in size; as to Potency: test system not described further here
# Details: ALDH inhibition qHTS; series mostly up to 50.3 µM; activity change, negative = inhibition: at the top concentration
# % is scaled to controls: 0 for no effect and ±100 for the full control effect; potency is read from the fitted curve at half-maximal effect.
Compound,"activity change, negative = inhibition",Potency
Cc1cccc(NC(=O)C2CC(=O)N(c3ccc(S(=O)(=O)N(C)C)cc3)C2)n1 (stereo not given),-6.51%,–
CC(C)(C)c1ccccc1-n1c(CN2CCN(C(=O)c3ccco3)CC2)nc2ccccc2c1=O,0%,–
CCn1c(=O)cc(OCC(=O)N2CCN(c3cccc(Cl)c3)CC2)c2ccccc21,-10.8%,–
Cc1ccc2c(CC(=O)Nc3c(C(=O)c4ccc(F)cc4)oc4ccccc34)coc2c1C,-18.1% [at 34.4 µM],–
Cc1ccc(NC(=O)c2cnc3cc(C)ccn3c2=O)c(C)c1,-50.3% [at 34.4 µM],–
CNc1nc2c(s1)C(c1ccccc1Cl)CC(=O)N2 (stereo not given),–,11.3 µM (active)
N#CCc1c(Cc2ccc(S(N)(=O)=O)cc2)c(-c2ccccc2)nn1-c1nc(C(=O)O)cs1,-25.6%,–
CS(=O)(=O)c1cccc(-c2csc3ncnc(NCc4ccccn4)c23)c1,–,14.1 µM (active)
O=C(O)c1csc(-n2[nH]c(-c3ccc(F)c(Cc4ccccc4)c3)cc2=O)n1,–,22.5 µM (active)
Cc1ccccc1C(=O)N1CCc2cc(-c3nc(NC(=O)CC4CCOCC4)sc3C)ccc21,–,4.47 µM (active)
COc1cccc2cc(C(=O)Nc3ccc(F)c(F)c3)c(=O)oc12,-13.9% [at 34.4 µM],–
O=C(O)c1csc(-n2[nH]c(-c3cc(F)ccc3F)cc2=O)n1,-23.6%,–
CCS(=O)(=O)c1nc(-c2ccc(Cl)cc2)cc(C(F)(F)F)n1,–,4.47 µM (active)
CS(=O)(=O)c1nc(-c2ccc(Br)cc2)cs1,-2.71%,–
O=C(c1cccc(Cl)c1)c1no[n+]([O-])c1C(=O)c1cccc(Cl)c1,–,12.7 µM (active)
O=C(Nc1cccc(S(=O)(=O)N2CCOCC2)c1)c1ccc(CN2CCc3ccccc3C2)cc1,–,3.98 µM (active)
COc1ccc2c(c1)CCNC2Cc1ccc(OC)c(O)c1 (stereo not given),-18.8%,–
O=C(Nc1ccncc1)c1cccs1,-78.7%,–
COc1cc(O)c(C(CC(=O)N2CC(C)CC(C)C2)c2cccc(OC(C)C)c2)c(OC)c1 (stereo not given),–,12.7 µM (active)
COc1ccc(-n2c(C)c(C(=O)c3ccccc3)c3cc(O)ccc32)cc1,3.6% [at 34.4 µM],–

Compound,"activity change, negative = inhibition",Potency
O=C(Cn1c2ncccc2c(=O)n1-c1ccccc1)Nc1ccc(Cl)cc1C(F)(F)F,-28.2% [at 34.4 µM],–
Fc1ccc(CN2CCC(N(CCc3ccccc3)Cc3ccccc3)CC2)cc1,-35.2%,–
N[C@@H](CCC(=O)O)C(=O)Nc1cccc(-c2nn3c(=O)cc(N4CCNCC4)nc3s2)c1,-3.94%,–
COc1ccc(NC(=O)Cn2ncc3ccccc3c2=O)cc1S(=O)(=O)N1CCOCC1,-4.56%,–
Cc1ccc(-c2ccccc2)n1-c1ccccc1C(=O)O,–,15.9 µM (active)
Cc1cc(Cl)ccc1-n1c(CCC(=O)O)ccc1-c1cccs1,–,12.7 µM (active)
N#Cc1nc(-c2ccc(F)cc2)oc1N1CCN(C(=O)c2ccccc2F)CC1,-11.8%,–
CN(C)c1ccc(NC(=O)c2cn(-c3ccccc3)nn2)cn1,-6.95% [at 34.4 µM],–
CSc1ncc(CNc2cc([N+](=O)[O-])ccc2C)c(N)n1,–,17.8 µM (active)
COc1cc(O)c(C(CC(=O)N2CC(C)CC(C)C2)c2ccc(S(=O)(=O)N(C)C)cc2)c(OC)c1 (stereo not given),-25.1%,–
O=C1Cc2cc(S(=O)(=O)N3CCN(c4ccc(C(=O)O)cc4)CC3)ccc2N1,-15.4%,–
Cc1c(P(=S)(c2ccccc2)c2ccccc2)[n+]2ccccc2n1C/C=C/c1ccc(Cl)cc1,-7.71%,–
O=C(O)c1cccc(COc2cccc([N+](=O)[O-])c2)c1,–,0.269 µM (active)
Cn1nnnc1Sc1ncnc2n[nH]c(-c3ccccc3)c12,-26.4%,–
Cc1sc(-n2nc(-c3ccccc3)c(Cc3ccc(S(N)(=O)=O)cc3)c2N)nc1C(=O)O,-18.3%,–
COc1ccc(-c2cc(C(=O)Nc3sc4c(c3C(N)=O)CCCC4)no2)cc1,0% [at 34.4 µM],–
O=C([C@@H](NS(=O)(=O)c1ccc2[nH]c(=O)ccc2c1)c1ccccc1)N(Cc1ccco1)Cc1cccs1,7.55%,–
Cc1ccccc1C(=O)c1no[n+]([O-])c1C(=O)c1ccccc1C,–,10 µM (active)
COc1cccc(N2CCN(C(=O)CCCCCn3c(=O)[nH]c4ccccc4c3=O)CC2)c1,0% [at 34.4 µM],–
COc1ccc(Cl)cc1Nc1cc(C)nc2nc(-c3ccccc3C)nn12,-49.2% [at 34.4 µM],–
